Test [1] can be described thus: qHTS of pediatric cancer cell lines to identify multiple opportunities for drug repurposing: Confirmatory screen for BT-37 cells (AID 1347117). Further: potency means the concentration at half of the fitted maximal effect.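 Further: viability measured after 48 h of compound exposure; nearly all actives have a fitted effect of over 55% in size.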 The method in brief: (§1)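 Cells (500-1,000/well) rested 5 h, then received compounds for 48 h; metabolically active cells were measured by CellTiter-Glo luminescence. Final concentrations spanned up to 46 µM (MIPE, 11-point) or 0.59 nM-46 µM (NPC, 8-point) in primary screens, 11-point in follow-ups.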

Test [2] is described as follows: qHTS of pediatric cancer cell lines to identify multiple opportunities for drug repurposing: Confirmatory screen for TC32 cells (AID 1347118).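 Further: cells exposed to compound for 48 h before the read; nearly all actives have a fitted effect of over 65% in size.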 Further: potency means the concentration at half of the fitted maximal effect. The method in brief:
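Luminescent CellTiter-Glo read-out of metabolically active TC32 cells after 48 h compound exposure. Primary: MIPE 11-point, 0.78 nM–46 µM; NPC 8-point, 0.59 nM–46 µM. Confirmatory: 11-point dilutions.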

A short description of test [3]: qHTS of pediatric cancer cell lines to identify multiple opportunities for drug repurposing: Confirmatory screen for MG 63 (6-TG R) cells (AID 1347119). Further: nearly all actives have a fitted effect of over 55% in size. Further: potency means the concentration at half of the fitted maximal effect. The method in brief: as §1
The nature of test [4]: qHTS of pediatric cancer cell lines to identify multiple opportunities for drug repurposing: Confirmatory screen for control Hh wild type fibroblast cells (AID 1347121). Further: nearly all actives have a fitted effect of over 70% in size. Further: potency means the concentration at half of the fitted maximal effect. Summed up: as §1
Test [5] is described as follows: qHTS of pediatric cancer cell lines to identify multiple opportunities for drug repurposing: Confirmatory screen for U-2 OS cells (AID 1347122). Further: potency means the concentration at half of the fitted maximal effect; nearly all actives have a fitted effect of over 65% in size. The method in brief:
as §1

A short description of test [6]: qHTS of pediatric cancer cell lines to identify multiple opportunities for drug repurposing: Confirmatory screen for RD cells (AID 1347124).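 Further: potency means the concentration at half of the fitted maximal effect; cells exposed to compound for 48 h before viability readout; nearly all actives have a fitted effect of over 65% in size.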 Summed up:
as §1

Test [7] can be described thus: qHTS of pediatric cancer cell lines to identify multiple opportunities for drug repurposing: Confirmatory screen for Rh18 cells (AID 1347125). Further: nearly all actives have a fitted effect of over 55% in size. Further: potency means the concentration at half of the fitted maximal effect. Summed up: as §1
A short description of test [8]: qHTS of pediatric cancer cell lines to identify multiple opportunities for drug repurposing: Confirmatory screen for Rh30 cells (AID 1347126). Further: nearly all actives have a fitted effect of over 55% in size. Further: potency means the concentration at half of the fitted maximal effect. The method in brief:
as §1

The nature of test [9]: qHTS of pediatric cancer cell lines to identify multiple opportunities for drug repurposing: Confirmatory screen for Saos-2 cells (AID 1347127). Further: nearly all actives have a fitted effect of over 60% in size. Further: potency means the concentration at half of the fitted maximal effect. Summed up:
as §1

Test [10] can be described thus: qHTS of pediatric cancer cell lines to identify multiple opportunities for drug repurposing: Confirmatory screen for OHS-50 cells (AID 1347128). Summed up:
as §1

A short description of test [11]: qHTS of pediatric cancer cell lines to identify multiple opportunities for drug repurposing: Confirmatory screen for SK-N-SH cells (AID 1347129).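 Further: cells exposed to compound for 48 h before viability read; nearly all actives have a fitted effect of over 60% in size.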 Further: potency means the concentration at half of the fitted maximal effect. Summed up: as §1
Test [12] in a line: qHTS of pediatric cancer cell lines to identify multiple opportunities for drug repurposing: Confirmatory screen for Rh41 cells (AID 1347123). Further: potency means the concentration at half of the fitted maximal effect; nearly all actives have a fitted effect of over 60% in size. The method in brief: as §1
Test [13] concerns Zika virus NS2B-NS3 protease. The test can be described thus: Primary screen GU AMC qHTS for Zika virus inhibitors (AID 1347154). Further: nearly all actives have a fitted effect of over 70% in size. The method in brief:
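Fluorogenic AMC-substrate cleavage by noncovalent NS2B-NS3 protease complex (25 nM, pH 8.0 Tris buffer with Tween 20) followed for 15 minutes at room temperature (~20% conversion). Percent inhibition from ex340/em450 signal change, fitted by 4-parameter Hill equation.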

The test system of test [14] is Zika virus NS2B-NS3 protease (unlinked complex). In words: Primary screen GU Rhodamine qHTS for Zika virus inhibitors: Unlinked NS2B-NS3 protease assay (AID 1347159). Further: nearly all actives have a fitted effect of over 60% in size. Further: potency means the concentration at half of the fitted maximal effect. The method in brief: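 Buffer 10 mM Tris-HCl pH 8.0, 0.01% Tween 20. Unlinked protease 25 nM; compound preincubation 15 min, RT, protected from light. Substrate Rhod110, 1.5 microM; ~15% conversion in 15 min.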

Results filed as inconclusive are left out. A number with no mark means an inactive call. The source made the active and inactive calls. The call rests on the fitted dose curve; in most records, active means well fitted curve in the direction sought with a large enough effect; inconclusive means small, poorly fitted or top-dose-only effect, or another doubt; inactive means no such curve, though single readings can be large; an effect the other way counts as inactive or inconclusive.

`COC(=O)[C@]12CCC(C)(C)C[C@@H]1[C@@H]1C(=O)C=C3[C@@]4(C)C=C(C#N)C(=O)C(C)(C)[C@@H]4CC[C@@]3(C)[C@]1(C)CC2`: the Potency in test [1] is 3.69 µM (active); in test [2] it was 3.29 µM (active); in test [3], 4.65 µM (active); in test [4] it was 7.37 µM (active); in [5], 2.08 µM (active); in test [6], 1.65 µM (active). For the same compound, the Potency in test [7] was 5.22 µM (active); in [8] it was 3.29 µM (active); in [9] it was 3.69 µM (active); in test [10], 5.22 µM (active); in test [11], 2.09 µM (active).
As to `Cc1ccc(C(N)=O)cc1Nc1nccc(-c2cn(C(C)C)c3cnccc23)n1`, the Potency was 6.76 µM (active) in test [1]; 7.59 µM (active) in test [2]; 13.5 µM (active) in [12]; 21.4 µM (active) in [9]; 12 µM (active) in test [10]; 6.79 µM (active) in test [11]. The Potency entry in [3], in test [4], in test [13] and in test [14] was “inactive” throughout.
`COc1ccc(C=Cc2cc(OC)c(OC)c(OC)c2)cc1O`: the Potency in test [1] is 0.0147 µM (active); in test [2], 0.0131 µM (active); in [3], 0.0104 µM (active); in [5] it was 0.0261 µM (active); in test [6], 0.0117 µM (active); in test [9] it was 0.0104 µM (active). In addition, the Potency entry in test [4], in test [7] and in [8] was “inactive” throughout.
`COc1cccc2c(NCc3ccccc3)nc(-n3c(N)nc4ccccc43)nc12`: the Potency is 7.37 µM (active) in [1]; 7.37 µM (active) in [2]; 5.85 µM (active) in [3]; 9.27 µM (active) in test [4]; 0.0465 µM (active) in test [8]; 9.27 µM (active) in [9]. In addition, the Potency in [10] was 8.27 µM (active); in [11], 8.33 µM (active); in test [14], 50.1 µM (active). In addition, in [13], the Potency result was “inactive”.
Take `CC(C)c1cnn2c(NCc3ccccc3)cc(N[C@@H](CO)[C@H](O)CO)nc12`: the Potency was 0.369 µM (active) in [1]; 0.522 µM (active) in [2]; 0.827 µM (active) in [3]; 0.737 µM (active) in test [12]; 0.737 µM (active) in [6]; 0.585 µM (active) in [9]. Also, the Potency in test [10] is 0.522 µM (active); in test [11] it was 0.332 µM (active). The Potency result in test [4], in [13] and in [14] was “inactive” each time.
For the compound `CC1(C)O[C@@H]2C[C@@H]3[C@H]4C[C@@H](F)C5=CC(=O)C=C[C@]5(C)[C@@]4(F)[C@@H](O)C[C@]3(C)[C@]2(C(=O)CO)O1`, the Potency in test [1] is 0.0827 µM (active); in test [2], 0.369 µM (active); in test [3] it was 2.61 µM (active); in test [5], 1.31 µM (active); in test [12], 0.585 µM (active); in [6] it was 8.27 µM (active). Further, the results for the Potency in test [9] and in [10] were 0.117 µM (active) and 0.0827 µM (active), respectively. For the same compound, the Potency result in test [4], in test [7], in test [8] and in test [13] was “inactive” each time.
Turning to `CNC(=O)c1ccccc1Nc1nc(Nc2ccc(N3CCOCC3)cc2OC)ncc1Cl`, the Potency is 13.1 µM (active) in [1]; 0.827 µM (active) in test [2]; 0.261 µM (active) in [3]; 13.1 µM (active) in test [5]; 0.827 µM (active) in test [6]; 4.14 µM (active) in [7]. Also, the Potency in test [9] is 1.47 µM (active); in test [10], 2.93 µM (active); in [11], 1.18 µM (active). The Potency entry in test [4], in test [8], in [13] and in test [14] was “inactive” in each case.
On to `CCC1=C[C@@H]2CN(C1)Cc1c([nH]c3ccccc13)[C@@](C(=O)OC)(c1cc3c(cc1OC)N(C)[C@@H]1[C@@](O)(C(=O)OC)[C@H](OC(C)=O)[C@]4(CC)C=CCN5CC[C@]31[C@@H]54)C2`, for which the Potency in test [1] is 7.37 µM (active); in test [2], 6.57 µM (active); in test [3], 13.1 µM (active); in test [5], 7.37 µM (active); in [6], 0.369 µM (active); in test [8], 23.3 µM (active). Further, the Potency is 7.37 µM (active) in test [9], 11.7 µM (active) in test [10] and 5.9 µM (active) in [11]. Further, the Potency entry in test [4], in test [7] and in test [13] was “inactive” each time.
As for `Cc1cc(Nc2ncnc3ccc(-c4ccc(CNCCS(C)(=O)=O)o4)cc23)ccc1Oc1ccn2ncnc2c1`, the Potency in test [1] was 16.5 µM (active); in test [2], 18.5 µM (active); in test [11], 20.9 µM (active). The Potency result in [3] and in test [4] was “inactive” throughout.
With `CC[C@H]1CN2CCc3cc(OC)c(OC)cc3[C@H]2C[C@@H]1C[C@@H]1NCCc2cc(OC)c(OC)cc21`, the Potency in [1] was 0.293 µM (active); in test [2], 0.233 µM (active); in test [3] it was 0.827 µM (active); in test [5], 0.928 µM (active); in test [12], 1.47 µM (active); in [6], 0.369 µM (active). For the same compound, the Potency is 5.85 µM (active) in test [8], 0.928 µM (active) in [9], 0.414 µM (active) in test [10] and 0.332 µM (active) in [11]. The Potency entry in [4] and in test [13] was “inactive” in each case.
In the case of `Cc1cc(C(=O)N2CCN(c3cccc(Cl)c3)CC2)n(-c2ccccc2)n1`, the Potency in test [1] was 5.22 µM (active); in test [2], 2.61 µM (active); in test [3], 1.65 µM (active). The Potency entry in test [4], in [11] and in [13] was “inactive” each time.
`Cc1ccc(NC(=O)C2(c3ccc4c(c3)OC(F)(F)O4)CC2)nc1-c1cccc(C(=O)O)c1`: the Potency entry in test [1], in [2], in test [3], in test [4], in test [9] and in test [11] was “inactive” in each case. Further, the Potency result in [13] is “inactive”. The Potency in [12] is 8.27 µM (active); in [6], 10.4 µM (active); in test [8], 9.27 µM (active); in [14] it was 17.8 µM (active).
On to `O=C(Nc1ncc(-c2cc(C(F)F)nn2-c2c(Cl)cccc2Cl)s1)C1CC1`, for which the Potency in test [1] is 1.04 µM (active); in [2], 0.369 µM (active); in test [3], 0.329 µM (active); in test [5], 1.04 µM (active); in [12], 0.928 µM (active); in [6] it was 0.827 µM (active). The Potency was 13.1 µM (active) in test [8] and 0.465 µM (active) in [9]. Moreover, the Potency result in test [14] was “inactive”.
Take `CNC(=O)c1c(F)cccc1Nc1nc(Nc2cc3c(cc2OC)CCN3C(=O)CN(C)C)nc2[nH]ccc12`: the Potency in test [1] was 26.1 µM (active); in [2], 0.522 µM (active); in test [3] it was 3.69 µM (active); in test [5], 0.928 µM (active); in test [12], 0.414 µM (active); in test [7] it was 14.7 µM (active). Besides, the Potency was 0.585 µM (active) in test [8], 3.69 µM (active) in test [9], 16.5 µM (active) in test [10] and 5.9 µM (active) in test [11]. Moreover, the Potency result in [13] was “inactive”.

The values above are taken from PubChem BioAssay (NCATS).
